In PubChem BioAssay (EPA / NIEHS):
Calls of active or inactive are those of the source. How the source made its calls: active means hit-call score of the fitted dose curve at least 0.9, where 1 is the maximum; inactive means score below 0.9.

experiment: ATG_TAL_CIS: Attagene CIS-FACTORIAL HepG2 Assay for human TAL Basal Promoter (AID 2282966); settings: HepG2 Attagene cis-factorial TAL promoter reporter; actives raise or lower the signal;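 further: background control endpoint measuring basal TAL promoter reporter mRNA not a specific factor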
How it was run: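 Background-control endpoint: basal TAL promoter reporter transcripts in transiently transfected HepG2, measured 24 h after dosing. Read-out by RT-PCR with fluorescent primer extension and capillary electrophoresis; gain or loss of signal fitted relative to DMSO.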

Row | Structure (SMILES) | outcome
1 | CC1=CC2C3C=CC(C3)C2C1C (centres undefined) | inactive
2 | C[Si](Cl)(Cl)CCC(F)(F)C(F)(F)C(F)(F)C(F)(F)C(F)(F)C(F)(F)F | inactive
3 | OCC(O)CC(F)(F)C(F)(F)C(F)(F)C(F)(F)F (centres undefined) | inactive
4 | O=C(O)C(F)(F)C(F)(F)C(F)(F)OC(F)(F)F | inactive
5 | CSc1ccc(O)cc1C | inactive
6 | OCC(F)(F)C(F)(F)C(F)(F)CO | inactive
7 | O=C1c2ccccc2C(=O)c2c(Cl)cccc21 | inactive
8 | OCC(O)CC(F)(F)C(F)(F)C(F)(F)C(F)(F)C(F)(F)C(F)(F)C(F)(F)C(F)(F)F (centres undefined) | inactive
9 | CCC(=O)OC(C)c1ccccc1 (centres undefined) | inactive
10 | CCC(Cc1c(I)cc(I)c(N)c1I)C(=O)O (centres undefined) | inactive
11 | COC(F)(C(F)F)C(F)(F)F (centres undefined) | inactive
12 | CN(C(=O)C(F)(F)C(F)(F)C(F)(F)F)[Si](C)(C)C | inactive
13 | NCC(F)(F)C(F)(F)C(F)(F)C(F)(F)C(F)(F)C(F)(F)F | inactive
14 | OCC(F)(F)C(F)(F)C(F)(F)C(F)(F)C(F)(F)C(F)(F)C(F)(F)C(F)(F)CO | inactive
15 | OCCCC(F)(F)C(F)(F)C(F)(F)C(F)(F)C(F)(F)C(F)(F)C(F)(F)C(F)(F)F | inactive
16 | O=C1C=CC(=O)N1c1ccccc1 | inactive
17 | NC(=O)C(F)(F)C(F)(F)C(F)(F)C(F)(F)C(F)(F)C(F)(F)C(F)(F)F | inactive
18 | O=C(O)C(F)(F)OC(F)(F)C(F)(F)OC(F)(F)C(F)(F)OC(F)(F)F | inactive
19 | FC(F)(F)C(F)(F)C(F)(F)CC1CO1 (centres undefined) | inactive

Row | Structure (SMILES) | outcome
20 | Cc1ccc(S(=O)(=O)C(I)I)cc1 | inactive
21 | CCOC(=O)CC(=O)C(F)(F)C(F)(F)F | inactive
22 | Cc1cnccn1 | inactive
23 | C=C(C)C(=O)OCC(F)(F)C(F)(F)C(F)(F)C(F)F | inactive
24 | CC(C)CC=C(C=O)c1ccccc1 | inactive
25 | CC(C)=CCCC(C)O (centres undefined) | inactive
26 | NC(=O)C(F)(F)C(F)(F)C(F)(F)C(F)(F)C(N)=O | inactive
27 | Nc1cccnc1N | inactive
28 | Cc1ccc2c(c1)OCC(=O)CO2 | inactive
29 | COC(=O)c1ccc(C=O)cc1 | inactive
30 | O=C(F)C1(F)C(F)(F)C(F)(F)C(F)(F)C(F)(F)C1(F)F | inactive
31 | FC(F)(F)C(F)(F)C(F)(F)C(F)(F)C(F)(F)C(F)(F)C(F)(F)CCI | inactive
32 | Nc1c(Br)cc([N+](=O)[O-])cc1Br | inactive
33 | O=S(=O)(Cl)C(F)(F)C(F)(F)C(F)(F)C(F)(F)C(F)(F)C(F)(F)C(F)(F)C(F)(F)F | inactive
34 | CCOC(C=C(C)CCC=C(C)C)OCC | inactive
35 | CNS(=O)(=O)C(F)(F)C(F)(F)C(F)(F)C(F)(F)C(F)(F)C(F)(F)C(F)(F)C(F)(F)F | inactive
36 | C=CC(=O)OCC(F)(F)C(F)(F)C(F)(F)COC(=O)C=C | inactive
37 | CCN(CCO)S(=O)(=O)C(F)(F)C(F)(F)C(F)(F)C(F)(F)C(F)(F)C(F)(F)C(F)(F)C(F)(F)F | inactive

experiment: ATG_TGFb_CIS: Attagene CIS-FACTORIAL HepG2 Assay for human Transforming Growth Factor (TGF) (AID 2282967); settings: HepG2 Attagene CIS TGFb reporter, mRNA transcription; actives raise or lower the signal
How it was run: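 HepG2 cells transiently transfected with cis-promoter-driven multiple reporter units measure endogenous TF activity; reporter mRNA quantified at 24 h by RT-PCR, FAM labeling, HpaI digestion and capillary electrophoresis. Bidirectional fit vs DMSO.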

Row | Structure (SMILES) | outcome
38 | CC1=CC2C3C=CC(C3)C2C1C (centres undefined) | inactive
39 | C[Si](Cl)(Cl)CCC(F)(F)C(F)(F)C(F)(F)C(F)(F)C(F)(F)C(F)(F)F | inactive
40 | OCC(O)CC(F)(F)C(F)(F)C(F)(F)C(F)(F)F (centres undefined) | inactive
41 | O=C(O)C(F)(F)C(F)(F)C(F)(F)OC(F)(F)F | inactive
42 | CSc1ccc(O)cc1C | inactive
43 | OCC(F)(F)C(F)(F)C(F)(F)CO | inactive
44 | O=C1c2ccccc2C(=O)c2c(Cl)cccc21 | inactive
45 | OCC(O)CC(F)(F)C(F)(F)C(F)(F)C(F)(F)C(F)(F)C(F)(F)C(F)(F)C(F)(F)F (centres undefined) | inactive
46 | CCC(=O)OC(C)c1ccccc1 (centres undefined) | inactive
47 | CCC(Cc1c(I)cc(I)c(N)c1I)C(=O)O (centres undefined) | inactive
48 | COC(F)(C(F)F)C(F)(F)F (centres undefined) | inactive
49 | CN(C(=O)C(F)(F)C(F)(F)C(F)(F)F)[Si](C)(C)C | inactive
50 | NCC(F)(F)C(F)(F)C(F)(F)C(F)(F)C(F)(F)C(F)(F)F | inactive
51 | OCC(F)(F)C(F)(F)C(F)(F)C(F)(F)C(F)(F)C(F)(F)C(F)(F)C(F)(F)CO | inactive
52 | OCCCC(F)(F)C(F)(F)C(F)(F)C(F)(F)C(F)(F)C(F)(F)C(F)(F)C(F)(F)F | inactive
53 | O=C1C=CC(=O)N1c1ccccc1 | inactive
54 | NC(=O)C(F)(F)C(F)(F)C(F)(F)C(F)(F)C(F)(F)C(F)(F)C(F)(F)F | inactive
55 | O=C(O)C(F)(F)OC(F)(F)C(F)(F)OC(F)(F)C(F)(F)OC(F)(F)F | inactive
56 | FC(F)(F)C(F)(F)C(F)(F)CC1CO1 (centres undefined) | inactive

Row | Structure (SMILES) | outcome
57 | Cc1ccc(S(=O)(=O)C(I)I)cc1 | inactive
58 | CCOC(=O)CC(=O)C(F)(F)C(F)(F)F | inactive
59 | Cc1cnccn1 | inactive
60 | C=C(C)C(=O)OCC(F)(F)C(F)(F)C(F)(F)C(F)F | inactive
61 | CC(C)CC=C(C=O)c1ccccc1 | inactive
62 | CC(C)=CCCC(C)O (centres undefined) | inactive
63 | NC(=O)C(F)(F)C(F)(F)C(F)(F)C(F)(F)C(N)=O | inactive
64 | Nc1cccnc1N | inactive
65 | Cc1ccc2c(c1)OCC(=O)CO2 | inactive
66 | COC(=O)c1ccc(C=O)cc1 | inactive
67 | O=C(F)C1(F)C(F)(F)C(F)(F)C(F)(F)C(F)(F)C1(F)F | inactive
68 | FC(F)(F)C(F)(F)C(F)(F)C(F)(F)C(F)(F)C(F)(F)C(F)(F)CCI | inactive
69 | Nc1c(Br)cc([N+](=O)[O-])cc1Br | inactive
70 | O=S(=O)(Cl)C(F)(F)C(F)(F)C(F)(F)C(F)(F)C(F)(F)C(F)(F)C(F)(F)C(F)(F)F | inactive
71 | CCOC(C=C(C)CCC=C(C)C)OCC | inactive
72 | CNS(=O)(=O)C(F)(F)C(F)(F)C(F)(F)C(F)(F)C(F)(F)C(F)(F)C(F)(F)C(F)(F)F | inactive
73 | C=CC(=O)OCC(F)(F)C(F)(F)C(F)(F)COC(=O)C=C | inactive
74 | CCN(CCO)S(=O)(=O)C(F)(F)C(F)(F)C(F)(F)C(F)(F)C(F)(F)C(F)(F)C(F)(F)C(F)(F)F | inactive
